Source: PubChem BioAssay AID431 (Sanford-Burnham Center for Chemical Genomics, 2006)
The campaign covered roughly 63,000 compounds. About 1,100 (1.7%) were called active. This is one part of a sample in which actives are shown more often than they occur. Measured potencies and affinities stand elsewhere. A number with no mark means an inactive call.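 How the source made its calls: active means compounds whose percent cytotoxicity in the single-dose primary screen, scaled between solvent and toxic-drug controls, exceeds 50; inactive means the rest.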

test: cytotoxicity in KRAS-transformed pancreatic duct cells, primary screen, cell-based, fluorescence, HTS (AID 431); conditions: HPDE-C7K KRASV12 cells, Alamar Blue viability, 48 h; at 10 µM; stronger effect = higher value;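 further: 0% = DMSO solvent wells and 100% = doxorubicin-treated wells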

Row | SMILES | cytotoxicity
1 | O=c1c(-c2ccccc2)coc2c(CN3CCCC3)c(O)ccc12 | -6.5%
2 | COCCCNC(=O)CS(=O)(=O)Cc1nc(-c2ccccc2C)oc1C | -5.9%
3 | COc1ccc(CCNC(=O)CC2Nc3cc(C)c(C)cc3NC2=O)cc1OC (configuration not stated) | 0%
4 | Oc1ccccc1-c1cc(C(F)(F)C(F)F)[nH]n1 | -5.1%
5 | COc1cc(Nc2cc(C)nc3nc(C)nn23)cc(OC)c1OC | -6%
6 | Cn1nc(CC(=O)Nc2cccc3ncccc23)c2ccccc2c1=O | -4.3%
7 | CC1CC(=O)N(Cc2ccccc2)c2ccccc2N1C=O (configuration not stated) | 7.1%
8 | O=C(Nc1ccc2c(c1)OCO2)c1cc2n(n1)C(C(F)(F)F)CC(c1ccccc1)N2 (configuration not stated) | 72.7% (active)
9 | Cc1cc(N2C(=O)C(=O)/C(=C(/O)c3ccc(Cl)cc3)C2c2cccc(Br)c2)no1 (configuration not stated) | 60.6% (active)
10 | Cn1c(NCC(O)c2ccccc2)nc2c1c(=O)n(Cc1ccc(Cl)c(Cl)c1)c(=O)n2C (configuration not stated) | 64.7% (active)
11 | Cc1ccc2c(c1)NC(=O)C(CC(=O)NCCN(CC(C)C)CC(C)C)O2 (configuration not stated) | 15.6%
12 | O=C(c1ccco1)[C@@H]1[C@@H]2C(=O)N(c3ccc(F)cc3)C(=O)[C@@H]2C2c3ccccc3C=CN21 (some centres not stated) | 6.6%
13 | Cc1cc(=O)[nH]c(-n2nc(C)cc2C)n1 | -16%
14 | COc1ccc(-c2nnc3n2-c2ccccc2SC3)cc1OC | 0%
15 | COc1ccc(CCN2C(=O)c3[nH]nc(-c4ccccc4O)c3C2c2ccccc2)cc1OC (configuration not stated) | 24%
16 | Cc1cccc(CN2CCN(c3ccccn3)CC2)c1 | -9.1%
17 | CC1CCN(CC(O)COc2ccc(F)cc2)CC1 (configuration not stated) | -1.9%
18 | CCSC(SCC)[C@H](O)[C@@H](O)[C@H](O)[C@H](O)CO | -20.9%
19 | Cn1c(C(=O)OCC(=O)NCc2cccs2)cc2sccc21 | -3.4%
20 | CCOC(=O)C(C)Oc1cccc2c(=O)n(CC(=O)N3CCN(C(=O)OCC)CC3)ccc12 (configuration not stated) | -16.7%
21 | Cn1cc(/C=N/n2cnc3scc(-c4ccc(Cl)cc4)c3c2=O)c2ccccc21 | 77.5% (active)
22 | O=C(/C=C/c1ccccc1)c1ccccc1 | 56.5% (active)
23 | O=C(OCc1nc2ccccc2s1)c1cccc(S(=O)(=O)N2CCOCC2)c1 | 4.7%
24 | CCOC(=O)N1CCC(NC(=O)Cn2cccc2C(=O)c2ccccc2)CC1 | -6.2%
25 | O=C(NC1CCCCC1)c1ccc(Cn2cc(Br)cn2)o1 | -12.9%

Row | SMILES | cytotoxicity
26 | CC(=NC1CCCC1)c1c(C)[nH]n(-c2nc3ccccc3s2)c1=O | -31.1%
27 | CC(=O)OC[C@H]1O[C@@H](n2ncc(=O)[nH]c2=O)[C@H](OC(C)=O)[C@@H]1OC(C)=O | 54.7% (active)
28 | Cc1c(C#N)c2ccccc2n1CC(=O)NCCc1c[nH]c2ccccc12 | -3.8%
29 | Cc1cccc(-n2ncc3c(NCc4ccco4)ncnc32)c1 | 69.2% (active)
30 | CCN(CC(=O)NCc1cccs1)S(=O)(=O)c1cccc(C(C)=O)c1 | -12.5%
31 | COc1ccc(-c2[nH]c(-c3cccc(OC)c3)nc2SCC(=O)NCc2ccco2)cc1 | 50.4% (active)
32 | CCOC(=O)c1ccc(N2C(=O)CC(Sc3nnc(C)s3)C2=O)cc1 (configuration not stated) | -5.1%
33 | CCOC(=O)c1c(C)oc2c1c1c(c3ccccc32)OCN(Cc2cccnc2)C1 | 29.9%
34 | Cc1cccc(OCC(O)Cn2c(NCCCOC(C)C)nc3c2c(=O)[nH]c(=O)n3C)c1 (configuration not stated) | -8%
35 | Cc1ccc2cccc(OC(=O)c3ccc4c(c3)OCCO4)c2n1 | 54.5% (active)
36 | Cc1csc(SCc2c(C(=O)O)oc3ccccc23)n1 | -0.8%
37 | Cc1nc(CN2CCN(C(=O)NC3(c4ccccc4)CC3)CC2)cs1 | -4.3%
38 | COc1cccc(-c2nc(-c3ccc(NC(=O)c4cccnc4)cc3)no2)c1 | 44.3%
39 | COc1ccc(-c2nnc(SCc3ccccc3)n2N)cc1 | -12.1%
40 | Cc1ccc(NC(=O)c2nnn(-c3cc(C)cc(C)c3)c2N)cc1 | 51.9% (active)
41 | C/C(N)=C(/C#N)C(=O)CSc1nc2cc(Cl)ccc2s1 | 12%
42 | O=C(CCN1Cc2ccccc2C1)c1ccc2c(c1)OCCO2 | -11.8%
43 | O=C(Nc1ccccc1C(=O)N1CCCCCC1)c1cccc(S(=O)(=O)N2CCOCC2)c1 | 6.4%
44 | O=C(O)COc1ccc(C(=O)Cc2ccc3c(c2)OCCCO3)c(O)c1 | -4.8%
45 | COc1cc2cc(C)c(SCC(=O)N3CCOCC3)nc2cc1OC | -9.8%
46 | C=CCn1c(Cc2csc(N)n2)nnc1SCc1ccc(C(=O)OC)cc1 | -10.3%
47 | COc1ccc(OC)c(Nc2cc(C)nc3ccccc23)c1 | 1.1%
48 | Nc1nc(NC(=O)c2ccco2)nn1-c1ccccc1 | 4.5%
49 | Cc1cccc2sc(NC(=O)CNS(=O)(=O)c3ccc(Br)s3)nc12 | -11.6%
50 | COc1cc(C2=NOC(C(=O)NCc3ccco3)C2)cc(OC)c1OC (configuration not stated) | 10.5%

Row | SMILES | cytotoxicity
51 | NS(=O)(=O)c1ccc(NC=C2C(=O)OC3(CCCCC3)OC2=O)cc1 | 8.5%
52 | O=C(C(Cc1ccccc1)n1cccc1)N1CCc2ccccc21 (configuration not stated) | -1.9%
53 | CCCC(=O)CN1C(=O)C2(OCCO2)c2ccccc21 | -6.1%
54 | CCCCS(=O)(=O)c1sc2nc3c(cc2c1N)CCCC3 | -4.6%
55 | Cc1[nH]nc2c1C(c1ccc(F)cc1)C(C#N)=C(N)O2 (configuration not stated) | -10.6%
56 | Cc1cccc(-c2c3c(=O)n(C)c(=O)n(C)c3cn2C(C)C)c1 | -5.2%
57 | O=C(CNS(=O)(=O)c1cccs1)N1CCCC1 | -3.8%
58 | Clc1ccc(C2=Nn3c(nnc3-c3n[nH]c4c3CCC4)SC2)cc1Cl | 71.9% (active)
59 | c1coc(-c2nc3nc4ccccc4n3nc2-c2ccco2)c1 | 67.4% (active)
60 | COc1ccc(NC(=O)c2cc(-c3cc(C)cc(C)c3O)n[nH]2)cc1Cl | 70.7% (active)
61 | Cc1cccc(N2CCN(c3cccc(C)c3)C2c2cccnc2)c1 | 53.7% (active)
62 | CCSc1nnc(NC(=O)c2cccs2)s1 | 22.4%
63 | Cc1nc(N)sc1-c1csc(Nc2ccccn2)n1 | -9.8%
64 | CCS(=O)(=O)CCSc1nc2ccccc2s1 | -6%
65 | N#C/C(=C(/O)COC(=O)c1ccc2c(c1)OCCO2)c1nc2ccccc2[nH]1 | 17.6%
66 | COc1ccccc1N1CCN(CC(=O)Nc2c(C)n[nH]c2C)CC1 | 0.8%
67 | Cc1ccc(S(=O)(=O)c2c(C)nn(C(C)(C)C)c2OC(=O)c2cccs2)cc1 | 5%
68 | CC(C)CNS(=O)(=O)c1ccc(CCC(=O)N2CCN(Cc3ccccc3)CC2)cc1 | -1.6%
69 | CN1CCN(c2nc(-c3ccccc3)c3cc(Cl)ccc3n2)CC1 | 29.7%
70 | Cc1ccc(Nc2nc(N)nc(CN3CCN(c4ccccc4)CC3)n2)cc1Cl | 54.7% (active)
71 | Cc1ccc(/C=c2/sc3nnc(-c4ccccc4Cl)n3c2=O)o1 | 50.1% (active)
72 | COc1ccc(N2CCN(c3ncnc4c3cnn4-c3ccc(C)cc3C)CC2)cc1 | -12.5%
73 | O=C(c1cc(-c2cccs2)on1)N1CCN(c2ccc(F)cc2)CC1 | 13.6%
74 | CCOC(=O)CSC1=C(C#N)C(c2ccc(C)s2)CC(=O)N1 (configuration not stated) | 49.2%
75 | COc1ccc2c(c1)c(=O)cc(C)n2CC(=O)NCc1ccco1 | 6.1%

Row | SMILES | cytotoxicity
76 | CCOC(=O)c1[nH]c2ccc(C)cc2c1N=C(C)N(C)C | 70% (active)
77 | O=C(Nc1cccc(-c2nnc(-c3ccccc3)o2)c1)c1ccco1 | 3.5%
78 | O=C(Nc1c(C(=O)N2CCCCC2)cnn1-c1ccccc1)c1ccco1 | -3.5%
79 | COCCNC(=O)c1cc(-c2ccc(Cl)c(Cl)c2)on1 | -9.5%
80 | Cn1cc(/C=N/n2cnc3scc(-c4ccccc4)c3c2=O)c2ccccc21 | 48.5%
81 | COc1cc(C(=O)Nc2ccccn2)cc(OC)c1OC | 21.5%
82 | COc1ccc(OC)c(S(=O)(=O)n2nnc3ccccc32)c1 | 11.6%
83 | CCCC(=O)NCCc1nc2ccccc2n1C | -5.4%
84 | CCn1c(=O)c(C(=O)Nn2c(C)nc3ccccc3c2=O)c(O)c2ccccc21 | 17.6%
85 | CCOc1ccc(-c2cc(C(=O)N3CCN(C)CC3)c3ccccc3n2)cc1 | -12.4%
86 | CCc1[nH]nc2c1C(c1ccc(Br)s1)C(C#N)=C(N)O2 (configuration not stated) | 5%
87 | COc1ccc(Cl)cc1CN1CCN(c2nc(C)cc(C)c2C#N)CC1 | 22.3%
88 | Cc1noc(C)c1COC(=O)CCCOc1ccc(Cl)cc1Cl | 5.6%
89 | CN1CC2(Cc3c1ccc1ccccc31)C(=O)OC(C)(C)OC2=O | 64.4% (active)
90 | Cc1cc(C)c2c(CC(=O)NCc3ccco3)coc2c1 | 5.6%
91 | CCOc1ccccc1Oc1coc2cc(O)ccc2c1=O | -11.5%
92 | COc1ccc(C2C(C(C)=O)=C(C)N=c3s/c(=C/c4ccc5c(c4)OCO5)c(=O)n32)cc1 (configuration not stated) | -10.1%
93 | CN(C)C=C1C(=O)c2ccccc2C1=O | 48%
94 | COc1cccc(CCC(=O)O)c1OC | -7%
95 | O=c1oc(-c2cccs2)nc2sc3c(c12)CCCCC3 | 43.5%
96 | Cc1cc(NC(c2cccnc2)c2ccc3cccnc3c2O)no1 (configuration not stated) | 24.3%
97 | CCOC(=O)c1cccc(NC(=O)CSc2nnc(COc3ccccc3)n2CC)c1 | -20.1%
